From PubChem BioAssay
Pol eta inh-1: blocks human DNA polymerase eta activity; recombinant Pol eta, fluorescent DNA replication assay; Q9Y253; actives 1.2% (n = 390,000); Potency, µM (doses to about 114 µM), for inactives: at the top dose activity change, negative = inhibition, most hits filed as inhibitors; further: potency means the concentration at half of the fitted maximal effect; on the % scale 0 is the no-effect control and ±100 the full control effect
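Pol eta at 10 nM preincubated with compounds 15 min at room temperature; reaction started with fluorescent substrate (50 nM final) and read kinetically at 0 and 10 min.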
PI5P4K alpha inh: blocks human PI5P4K alpha kinase activity; actives 1.2% (n = 330,000); P48426; PI5P4Kalpha enzyme, ADP-Glo luminescence, 60 min; hits give low values; max response, %; active means max response of -50% or lower; inconclusive means between -30% and -50%; inactive means -30% or higher; further: value at the top dose of about 77 µM; on the % scale 0 is the no-effect control and ±100 the full control effect
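Single end-point luminescence (ADP-Glo) quantified ADP from PI5P4Kalpha turnover; ATP 5 microM final, 1 h at RT, 0.1% CHAPS and 0.28 mM EGTA in HEPES pH 7.4.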
WRN helicase inh: blocks human WRN helicase. Potency, µM (highest dose often 114 µM), for the others: at the top dose activity change, negative = inhibition, usual class: inhibitors. WRN helicase unwinding, fluorescent forked duplex, kinetic. actives 0.46% (n = 360,000). Q14191; further: potency means the concentration at half of the fitted maximal effect; on the % scale 0 is the no-effect control and ±100 the full control effect; nearly all actives have a fitted effect of over 55% in size
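Screening of the MLSMR collection measured strand separation of a quenched forked DNA duplex (100 nM) by 20 nM WRN with 2 mM ATP, all final. Compounds were preincubated with enzyme 15 min at room temperature.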
Pol kappa inh-1: inhibitors of human DNA polymerase kappa | purified Pol kappa, fluorescent DNA synthesis assay, 10 min | actives 0.53% (n = 400,000) | Potency, µM (series often up to 107 µM), for inactives: top-dose activity, negative = inhibition, hits mostly inhibitors; further: potency means the concentration at half of the fitted maximal effect; on the % scale 0 is the no-effect control and ±100 the full control effect
Target sequence (Q9UBT6 whole entry, looked up): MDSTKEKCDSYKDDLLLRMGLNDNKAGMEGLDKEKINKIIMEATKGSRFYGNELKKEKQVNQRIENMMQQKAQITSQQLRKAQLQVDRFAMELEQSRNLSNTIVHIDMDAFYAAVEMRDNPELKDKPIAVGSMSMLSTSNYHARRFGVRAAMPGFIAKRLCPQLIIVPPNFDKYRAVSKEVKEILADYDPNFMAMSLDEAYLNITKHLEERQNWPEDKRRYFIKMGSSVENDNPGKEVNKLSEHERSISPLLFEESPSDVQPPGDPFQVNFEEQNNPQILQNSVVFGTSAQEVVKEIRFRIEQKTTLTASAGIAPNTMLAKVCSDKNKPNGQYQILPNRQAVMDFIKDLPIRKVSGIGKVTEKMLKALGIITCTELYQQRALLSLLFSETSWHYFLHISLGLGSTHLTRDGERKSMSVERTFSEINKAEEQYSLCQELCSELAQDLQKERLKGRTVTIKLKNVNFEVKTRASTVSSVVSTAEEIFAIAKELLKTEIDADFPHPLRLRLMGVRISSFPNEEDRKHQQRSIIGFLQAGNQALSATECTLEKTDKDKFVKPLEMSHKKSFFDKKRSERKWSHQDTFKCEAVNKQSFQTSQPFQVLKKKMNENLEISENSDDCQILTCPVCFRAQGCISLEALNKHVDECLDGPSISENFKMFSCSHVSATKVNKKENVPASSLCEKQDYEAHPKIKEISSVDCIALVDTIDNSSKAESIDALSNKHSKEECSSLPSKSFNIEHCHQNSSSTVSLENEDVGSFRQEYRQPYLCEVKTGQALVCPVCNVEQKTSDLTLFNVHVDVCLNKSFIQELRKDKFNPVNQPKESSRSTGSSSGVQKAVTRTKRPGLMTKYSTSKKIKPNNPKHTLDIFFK
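Readout: fluorescence, taken kinetically at 0 and 10 min. Conditions: 10 nM Pol kappa, 15 min RT compound preincubation, 50 nM substrate final. Controls: enzyme-free buffer wells.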
POLI inh: inhibitors of human DNA polymerase iota; Pol iota fluorescent replication assay, 10 min; Q9UNA4; AID 588590; Potency, µM (highest dose often 115 µM), for the others: at the top dose activity, negative = inhibition, usual class: inhibitors; actives 1% (n = 390,000); further: potency means the concentration at half of the fitted maximal effect
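Pol iota at 10 nM preincubated 15 min with compounds at room temperature; reaction started with fluorescent substrate, 50 nM final. Fluorescence read kinetically at 0 and 10 min; buffer-only wells as negative control.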
POLB inh: inhibitors of human DNA polymerase beta. Pol beta primer extension/strand displacement, fluorescence kinetic. Potency, µM (highest dose often 114 µM), inactives show at the top dose activity change, negative = inhibition, most hits filed as inhibitors. actives 1.3% (n = 340,000); further: potency means the concentration at half of the fitted maximal effect; on the % scale 0 is the no-effect control and ±100 the full control effect
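Enzyme-only controls used 10 nM Pol beta; buffer lacking enzyme served as negative control. Compound preincubated 15 min, then 50 nM substrate added; 0 and 10 min reads at room temperature.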
Pol kappa inh-2: confirmation of human DNA polymerase kappa inhibitors | Potency, µM, most hits filed as inhibitors | shares compounds with Pol eta inh-1 | purified Pol-kappa, fluorescent strand-displacement substrate | AID 720501 | actives 76% (n = 920); further: potency means the concentration at half of the fitted maximal effect
Pol eta inh-2: confirmation of human DNA polymerase eta inhibitors. shares compounds with Pol eta inh-1. Pol eta primer extension, TAMRA/BHQ fluorescence, 10 min. Potency, µM, hits mostly inhibitors. actives 64% (n = 2,600). AID 720502; further: potency means the concentration at half of the fitted maximal effect
An asterisk follows results filed as active; [ ] = another dose, or the depositor's remark. In the library only some 2.8% were active in any assay of this set; here they are far more common. Unless noted, the call rests on the fitted dose curve; in most records, active means well fitted curve in the direction sought with a large enough effect; inconclusive means small, poorly fitted or top-dose-only effect, or another doubt; inactive means no such curve, though single readings can be large; an effect the other way counts as inactive or inconclusive.

Screening CCOc1cc(C2NC(=O)NC(C)=C2C(C)=O)cc(Cl)c1OCC(=O)O (stereo not drawn) returned Pol eta inh-1 22µM*, WRN helicase inh -9%[57.1 µM], Pol kappa inh-1 -28%, POLI inh inconclusive, POLB inh inconclusive and Pol eta inh-2 inconclusive.
Screening O=c1cc(-c2ccccc2)nc2cc(-c3ccc(Br)cc3)[nH]n12 returned Pol eta inh-1 -4%, PI5P4K alpha inh -10, WRN helicase inh -10%, Pol kappa inh-1 -12%, POLI inh -20% and POLB inh -13%.
For O=Cc1ccc(-c2cccc(C(=O)O)c2)o1 the results were Pol eta inh-1 10µM*, PI5P4K alpha inh -20, WRN helicase inh -5%[11.6 µM], Pol kappa inh-1 inconclusive, POLI inh inconclusive, POLB inh inconclusive and Pol eta inh-2 48*.
O=C(Nc1cccc(Cl)c1)c1cc2c(=O)n3ccccc3nc2s1 was read as Pol eta inh-1 -14%, PI5P4K alpha inh -7, WRN helicase inh -2%, Pol kappa inh-1 9%, POLI inh 14% and POLB inh 18%.
For COc1ccc(OC)c(/C=N/Nc2nncn2/N=C/c2cc(OC)ccc2OC)c1 the results were Pol eta inh-1 inconclusive, PI5P4K alpha inh -6, WRN helicase inh -25%, Pol kappa inh-1 -5%, POLI inh inconclusive, POLB inh inconclusive and Pol eta inh-2 30*.
For O=C(Nc1cc(S(=O)(=O)N2CCOCC2)ccc1O)c1ccc(S(=O)(=O)N2CCCCC2)cc1 the results were Pol eta inh-1 -9%, PI5P4K alpha inh 0, WRN helicase inh 4%, Pol kappa inh-1 1% and POLI inh 5%.
Screening C[C@H]1CN([C@@H](C)CO)C(=O)CCCn2cc(nn2)CO[C@@H]1CN(C)C(=O)Nc1cccc(Oc2ccccn2)c1 returned Pol eta inh-1 -9%, PI5P4K alpha inh 0 and WRN helicase inh 6%.
Screening N#CC1=C(N)Oc2n[nH]c(-c3cccs3)c2C1C1CCCCC1 (stereo not drawn) returned Pol eta inh-1 -3%, PI5P4K alpha inh inconclusive, WRN helicase inh -14%, Pol kappa inh-1 -9%, POLI inh 8% and POLB inh -3%.
For Cc1ccc(/C=c2\sc3nc(-c4cccnc4)nn3c2=O)cc1 the results were Pol eta inh-1 10µM*, PI5P4K alpha inh -18, WRN helicase inh inconclusive, Pol kappa inh-1 -21%, POLI inh inconclusive, POLB inh inconclusive and Pol eta inh-2 inconclusive.
Screening CC(C)C(CCNC(=O)CC(Cc1ccccc1)c1ccco1)c1ccco1 (stereo not drawn) returned Pol eta inh-1 79µM*, WRN helicase inh -12%[11.6 µM], Pol kappa inh-1 inconclusive, POLI inh inconclusive, POLB inh 32µM*, Pol kappa inh-2 53* and Pol eta inh-2 85*.
Cc1ccccc1NNC(N)=S was read as Pol eta inh-1 -19%, PI5P4K alpha inh -26, WRN helicase inh -12%, Pol kappa inh-1 6%, POLI inh 72% and POLB inh 40%.
Screening O=C(O)c1ccc(COCC(F)(F)C(F)F)o1 returned Pol eta inh-1 18µM*, PI5P4K alpha inh -4, WRN helicase inh -13%[57.1 µM], Pol kappa inh-1 -24%, POLI inh -16%, POLB inh 28µM* and Pol eta inh-2 inconclusive.
For CN=c1scc(C)n1/N=C/c1ccc(O)c(O)c1O the results were Pol eta inh-1 3.5µM*, PI5P4K alpha inh inconclusive, WRN helicase inh 20µM*, Pol kappa inh-1 13µM*, POLI inh 7.9µM*, POLB inh 5µM* and Pol eta inh-2 54*.
`Brc1ccc(CSc2ncn[nH]2)cc1` gave Pol eta inh-1 -8%, PI5P4K alpha inh -1, WRN helicase inh -16%, Pol kappa inh-1 -11%, POLI inh 3% and POLB inh 3%.
For O=C1c2cc(O)cc(O)c2C(=O)c2c1cc(O)c([C@@H](CO)CCO)c2O the results were Pol eta inh-1 45µM*, PI5P4K alpha inh -51*, WRN helicase inh -13%[11.6 µM], Pol kappa inh-1 79µM*, POLI inh inconclusive and Pol eta inh-2 inconclusive.
For COCCn1c(=O)c(C)nc2cnc(N3CCN(C)CC3)nc21 the results were Pol kappa inh-1 1%[60.1 µM].
OCc1ccc(-c2cccc3nccn23)cc1 was read as PI5P4K alpha inh 1 and WRN helicase inh -3%.
For O=C1N=C(N2C=CC(=C3C=CNC=C3)C=C2)/C(=C/N=NC(=O)c2ccccc2O)S1 the results were Pol eta inh-1 18µM*, PI5P4K alpha inh -61*, WRN helicase inh -31%, Pol kappa inh-1 inconclusive, POLI inh 32µM*, POLB inh 14µM* and Pol eta inh-2 76*.
`CCNc1nc(NCC)n2c(SCC(=O)Nc3ccc(OC(F)F)cc3)nnc2n1` gave Pol eta inh-1 inconclusive, PI5P4K alpha inh -25, WRN helicase inh -15%[11.6 µM], Pol kappa inh-1 -12%, POLI inh inconclusive and Pol eta inh-2 inconclusive.
CC1(C)CC[C@]2(C(=O)O)CC[C@]3(C)C(=CC[C@@H]4[C@@]5(C)CC[C@H](O[C@@H]6O[C@H](C(=O)O)[C@@H](O)[C@H](O[C@@H]7OC[C@H](O)[C@H](O)[C@H]7O)[C@H]6O)C(C)(C)[C@@H]5CC[C@]43C)[C@@H]2C1 was read as Pol eta inh-1 50µM*, PI5P4K alpha inh -65*, WRN helicase inh -6%[11.6 µM], Pol kappa inh-1 inconclusive, POLI inh inconclusive and Pol kappa inh-2 inconclusive.
Screening O=C(O)c1cccc(N2C(=O)C=CC2=O)c1 returned Pol eta inh-1 20µM*, PI5P4K alpha inh inconclusive, WRN helicase inh -25%[11.6 µM] and Pol eta inh-2 54*.
For Cc1ccccc1NC(=O)CSc1[nH]c(=O)cc(C)c1C#N the results were Pol eta inh-1 20µM*, PI5P4K alpha inh -56*, WRN helicase inh -27%[57.1 µM], Pol kappa inh-1 inconclusive, POLI inh inconclusive, POLB inh 3% and Pol eta inh-2 inconclusive.
`CC1CCN(S(=O)(=O)c2ccc3c(c2)N(CC(=O)NCc2ccccc2Cl)C(=O)CS3)CC1` gave Pol eta inh-1 -10%, Pol kappa inh-1 -3%[60.1 µM], POLI inh inconclusive and POLB inh -19%.
`O=c1c2cnn(-c3ccc(Cl)cc3)c2ncn1Cc1ccc(Cl)cc1Cl` gave Pol eta inh-1 -8%, Pol kappa inh-1 -14%, POLI inh 23% and POLB inh 17%.
